Sampled rows, rich in hits. Any-hit rate of the full collection: about 7.4%.
Rab9 prom act = Rab9 promoter activation; Huh7 Rab9 promoter-luciferase reporter, luminescence, 24 h; Potency, µM (highest dose often 9.22 µM), without a hit: at the top dose activation, negative = inhibition, most hits filed as activators; actives 2.8% (n = 320,000); AID 485297; note: % of control where 0% means no effect; nearly all actives have a fitted effect of over 60% in size
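Rab9 promoter-driven luciferase in stably transfected Huh7 cells; 1500 cells/well rested 2 h, exposed to compound in DMSO for 24 h at 37 °C, 5% CO2. Luminescence read 10 min after adding luciferase reagent at ambient temperature.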
NPC1 prom act = NPC1 promoter activation | Huh7 NPC1 promoter luciferase reporter, 24 h | Potency, µM (series often up to 9.22 µM), inactives show top-dose activation, actives largely listed as activators | actives 2.4% (n = 320,000); note: % of control where 0% means no effect; nearly all actives have a fitted effect of over 60% in size
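Luminescence from an NPC1 promoter-driven luciferase reporter in stably transfected Huh7 cells was measured after 24 h compound treatment at 37 °C, followed by 10 min ambient incubation with luciferase detection reagent.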
FLuc counter = counter-screen for miR-21 project: firefly luciferase inhibitors or activators. AID 588342. purified FLuc, Km substrates, luminescence inhibition. actives 6.9% (n = 360,000). Potency, µM (doses to about 57.5 µM), without a hit: at the highest dose activity change, negative = inhibition, actives largely listed as inhibitors;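 note: plate controls were vehicle for no effect and reference inhibitor for full effect; nearly all actives have a fitted effect of over 55% in size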
Target sequence (P08659 whole entry, looked up): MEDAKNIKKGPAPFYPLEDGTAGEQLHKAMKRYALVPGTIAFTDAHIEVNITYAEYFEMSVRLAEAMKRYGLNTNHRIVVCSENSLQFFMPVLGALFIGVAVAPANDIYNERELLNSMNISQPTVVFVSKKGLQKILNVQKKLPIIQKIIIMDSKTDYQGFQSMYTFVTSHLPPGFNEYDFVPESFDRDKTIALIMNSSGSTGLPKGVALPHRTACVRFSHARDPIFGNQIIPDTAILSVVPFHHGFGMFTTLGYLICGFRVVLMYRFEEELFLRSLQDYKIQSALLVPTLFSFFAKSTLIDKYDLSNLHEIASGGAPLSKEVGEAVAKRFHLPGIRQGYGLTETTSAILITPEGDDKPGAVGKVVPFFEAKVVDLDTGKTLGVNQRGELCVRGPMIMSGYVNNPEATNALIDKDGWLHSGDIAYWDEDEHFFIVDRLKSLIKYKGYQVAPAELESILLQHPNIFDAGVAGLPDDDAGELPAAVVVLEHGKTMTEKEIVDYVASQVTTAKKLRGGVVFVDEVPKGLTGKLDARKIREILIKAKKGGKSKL
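Biochemical qHTS of compounds, final roughly 60 µM downward over six points, against 10 nM purified firefly luciferase using Km concentrations of substrates (10 uM D-luciferin, 10 uM ATP) in Tris acetate pH 7.5 buffer; luminescence output.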
ELG1 genotoxic = inducers of genotoxicity in HEK293T ELG1-luciferase cells; actives 1.3% (n = 330,000); HEK293T ELG1-luciferase reporter, luminescence, 16 h; AID 504466; Potency, µM (top dose mostly 46 µM), for the others: top-dose activity change, positive = activation, usual class: activators; note: % of control where 0% means no effect; nearly all actives have a fitted effect of over 60% in size
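16 hr compound incubation (37 °C, 5% CO2) of HEK293T cells carrying luciferase-tagged ELG1; luciferase then measured by ONE-Glo luminescence after 30 min at RT.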
SMN2 splice enh = SMN2 splice variant enhancement; HEK293 SMN2-luciferase splicing reporter, luminescence, 30-36 h; Potency, µM (top dose mostly 46.1 µM), for the others: top-dose activity change, positive = activation, actives largely listed as activators; actives 2.8% (n = 210,000); AID 1458; note: % of control where 0% means no effect; nearly all actives have a fitted effect of over 55% in size
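HEK293 cells carry an SMN2 […]–luciferase reporter in which exon 7 inclusion puts luciferase in frame. Cells were plated 10-12 h before compound addition, then incubated 30-36 h at 37C. ONE-Glo luminescence was read; sodium butyrate at 4.5 mM final served as control.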
The depositor's hits bear a star; ? = inconclusive; . = no result shown; [ ] = dose if it differs, or a comment. Calls come from the whole dose curve; as a rule, active = well fitted curve in the direction sought with a large enough effect; inconclusive = small, poorly fitted or top-dose-only effect, or another doubt; inactive = no such curve, though single readings can be large; an effect the other way counts as inactive or inconclusive. Potency is the fitted concentration of half-maximal effect.

SMILES | Rab9 prom act | NPC1 prom act | FLuc counter | ELG1 genotoxic | SMN2 splice enh
O=C(O)Cc1sc(-c2ccccc2Cl)nc1-c1ccccc1 | 4.3% | -5.8% | 23.9µM* | -10.5% | -20.6%
O=C(/C=C/c1cccnc1)c1cc(F)ccc1O | -7.0% | -3.3% | -7.8% | 0.3% | .
CCn1cc(S(=O)(=O)NC2CCCCC2)cn1 | -2.3% | -1.0% | -0.2% | 18.0% | .
Cc1cc(C(=O)CSc2nnc(-c3ccc4c(c3)OCO4)o2)c(C)n1-c1ccc(F)cc1 | -6.1% | -1.1% | -11.1% | 1.7% | -64.7%
CC(=O)c1cnc2cc(-c3ccc(C)cc3)nn2c1C | 3.55µM* | ? | 3.38µM* | 7.31µM* | 11.2µM*
O=c1cc(N=Nc2ccc(O)cc2)[nH]c(=O)[nH]1 | . | . | . | . | -24.7%[9.22 µM]
C1=C(CCNc2ncnc3c2[nH]c2ccccc23)CCCC1 | -33.4% | -28.3% | 19µM* | 5.8% | -42.9%
Cc1ccc(N=Cc2cc(C)n(C3CCCC3)c2C)cc1 | -5.7% | 6.2% | 10.7µM* | -0.1% | 11.3%
CCCc1cc(C(=O)NCCc2ccccc2)no1 | 2.24µM* | 2.24µM* | 21.3µM* | 10.3µM* | 12.6µM*
c1ccc2c(CSc3ncnc4nc[nH]c34)cccc2c1 | -15.1% | 1.9% | -19.9% | -3.7% | .
CC(C)(C)C(=O)NNC(=O)CCCOc1ccc(Cl)cc1Cl | 2.7% | -2.4% | -7.0% | 1.5% | -12.9%
Cc1ccc(NC(=O)CCc2c(C)nn(-c3ccc(N4CCCCC4)nn3)c2C)cc1C | ? | ? | 12µM* | 11.8%[9.26 µM] | .
Cc1cc(C)cc(NC(=O)CSc2ncc(S(=O)(=O)c3ccccc3)c(=O)[nH]2)c1 | -4.4% | 1.0% | -5.5% | 1.2% | -4.4%
COc1ccccc1CNC(=O)c1ccc2ccccc2n1 | -0.2% | -2.8% | ? | 13.9% | .
Cc1ccc(NC(=O)c2ccco2)cc1C | 3.98µM* | 2.82µM* | 9.53µM* | ? | 15.8µM*
CCc1noc(C)c1C(=O)Nc1ccc(F)c(F)c1F | -7.4% | -1.8% | 1.3% | 4.1% | .
COC(=O)C1CCCCN1C(=O)c1ccc2oc(Cc3ccccc3)nc2c1 (stereo not given) | ? | 3.55µM* | 15.1µM* | ? | .
O=C(O)c1cccc(NC(=O)c2cccc(S(=O)(=O)N3CCCCC3)c2)c1 | 2.82µM* | ? | 6.01µM* | ? | 24.4%
Cc1ccc(-n2c(=O)[nH]c3cc(C(=O)NCCc4ccccc4)ccc3c2=O)cc1 | . | . | 1.7% | . | 6.6%
Cc1c(C(=O)N(C)c2ccccc2)sc2nc(-c3ccc(F)cc3)cn12 | . | . | 16.9µM* | . | .
O=C(NCc1cccs1)c1cc(S(=O)(=O)N2CCOCC2)ccc1N1CCCC1 | -4.9% | -1.2% | . | -0.2% | .
Cc1nnsc1C(=O)N/N=C/c1ccccc1 | -1.7% | 0.8% | -5.8% | 0.8% | 18.5%
Cc1ccc(C(=O)Nn2cnc3ccccc3c2=O)cc1C | 2.51µM* | 3.16µM* | 13.5µM* | ? | .
Cc1ccc2nc(Nc3nc(-c4ccccc4)cc(=O)[nH]3)nc(C)c2c1 | -4.4% | -2.4% | -11.0% | ? | -21.0%
Cc1ccc(-c2csc(NC(=O)c3ccccc3Cl)c2C(=O)O)cc1 | 4.5% | -4.8% | 26.9µM* | 0.6% | .
SMILES | Rab9 prom act | NPC1 prom act | FLuc counter | ELG1 genotoxic | SMN2 splice enh
CN(C)/C=C1/N=C(c2ccccc2)OC1=O | 0.0% | 2.1% | -2.7% | 12.4% | -28.2%
Cn1cc(CCNC(=O)c2ccc3nc(Cc4ccccc4F)oc3c2)cn1 | 1.58µM* | 2.51µM* | 5.36µM* | ? | .
COc1cccc(CNc2ccc3[nH]c(=O)[nH]c3c2)c1OCc1ccccc1F | 4.6% | 2.1% | 0.1% | -10.3% | .
O=[N+]([O-])c1ccc(O)c(/C=N/Nc2ccc(Cl)nn2)c1 | -4.5%[1.84 µM] | 3.16µM* | ? | 6.6% | -66.5%
COc1ccc(Cl)cc1NC(=O)C(C)n1c(=O)cc(C(F)(F)F)c2c(C)nn(C)c21 (stereo not given) | . | . | -8.2% | . | .
CCCCCCOc1ccc(/C=N/NC(=O)C2CC2)cc1 | 4.1% | -0.5% | -3.4% | 4.5% | .
COc1ccc2ccccc2c1C(=O)/C=C\c1ccoc1 | 2.6% | -6.4% | 26.9µM* | 0.1% | -8.4%
Cc1ccc(NC(=O)c2nnn(-c3cccc(C(F)(F)F)c3)c2N)cc1 | -2.0% | -2.6% | -2.4% | 15.2% | 0.2%
Cc1cc(NC(=O)CCSc2ccccc2)ccc1Br | 20.3% | 13.9% | 23.9µM* | ? | ?
COc1ccc(Cn2c(C(=O)O)c(CNCCc3cc(OC)ccc3OC)c3ccc(C)cc32)cc1 | . | . | 6.3% | . | .
CC12COC3(C(=O)Nc4ccccc4)CC1CCC32C (stereo not given) | 0.4% | -6.1% | -2.0% | -0.3% | .
COc1cc2c(cc1OC)/C(=C/C(=O)c1ccccc1)NCC2 | -2.2% | 21.8% | -17.8% | 11.9% | .
CN1CCN(c2ccc(S(=O)(=O)N3CCOCC3)cc2NC(=O)Cc2ccccc2F)CC1 | 2.0% | -1.6% | 1.2% | 3.2% | .
O=C(Nc1ccc(N2CCOCC2)cc1)c1cc2c(s1)CCCC2 | 1.8% | 10.3% | ? | 11.1% | -12.2%
COc1ccc2oc(=O)c(-c3nc4ccccc4o3)cc2c1 | ? | ? | 5.36µM* | ? | ?
CN(C)S(=O)(=O)Oc1cccc(C(=O)Nc2ccc([N+](=O)[O-])cc2)c1 | ? | 15.3% | 13.5µM* | -13.9% | -25.4%
O=C(NCCCN1CCCC1=O)c1cc(-c2ccc3c(c2)OCO3)nc2ccccc12 | -4.1% | -0.1% | 23.9µM* | -14.0% | -4.7%
CN(C)/C=N/c1c(C#N)cnn1-c1ccccc1 | -18.8% | 0.3% | 0.6% | 0.2% | -2.7%
COc1ccc(C2C(C(=O)Nc3ccccc3)=C(C)Nc3nc(-c4ccccc4Cl)nn32)cc1OC (stereo not given) | . | . | -1.3% | . | -11.6%
CCc1ccc(OCC(=O)N/N=C/c2ccc(OS(=O)(=O)c3ccc(C)cc3)c(OC)c2)cc1 | -4.3% | -0.7% | 5.36µM* | -0.9% | 4.0%
COc1ccc(NC(=O)N(C)C[C@H]2Oc3ccc(NC(=O)CCN4CCOCC4)cc3C(=O)N([C@@H](C)CO)C[C@H]2C)cc1 | . | . | . | 1.0% | .
Cc1nn(Cc2cccc(F)c2)c(C)c1NC(=O)c1ccc(COc2ccccc2Cl)cc1 | 2.8% | -3.2% | 3.5% | -23.6% | -66.8%
C(=N\Nc1nc2ccccc2[nH]1)/c1c[nH]c2ccccc12 | ? | ? | 7.57µM* | ? | ?
O=C(CN1C(=O)NC2(CCCCCC2)C1=O)Nc1ccc(Br)cc1Br | -7.5% | -8.0% | 5.9% | 0.5% | .
CCC(=O)Nc1nnc2n1CCS2 | . | . | 1.2% | . | .
COc1ccc(NC(=O)C(=O)NCC(c2cccnc2)N2CCc3ccccc3C2)cc1 (stereo not given) | . | . | 0.379µM* | . | .
C[C@H]1CN([C@@H](C)CO)C(=O)c2cccc(NC(=O)C3CC3)c2O[C@H]1CN(C)Cc1ccncc1 | . | . | . | 0.6% | .
CCOc1ccc(NC(=O)c2[nH]c(C)c(C(C)=O)c2C)cc1 | ? | ? | 15.1µM* | ? | .

Screening data from PubChem BioAssay.
